GC-A act = GC-A (human) enzyme activation; P16066; HEK293 GC-A cells, cGMP TR-FRET, EC30 ANP; 0% at EC30 ANP, 100% saturating ANP; activation, % at 10 µM; actives 0.14% (n = 370,000); in the data active = activation above about 40%
KLK7 zymogen act = proKLK7 (human) activation, primary screen; P49862; purified proKLK7, EDANS-DABCYL substrate fluorescence; 100% is mature enzyme control, 0% vehicle; activation, % at 7 µM; actives 0.9% (n = 370,000); AID 652039;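 active = activation above the mean of all tested compounds plus 3 SD, computed per campaign excluding outliers beyond control limits, cut at about 13% in these data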
Target sequence (P49862 whole entry, looked up): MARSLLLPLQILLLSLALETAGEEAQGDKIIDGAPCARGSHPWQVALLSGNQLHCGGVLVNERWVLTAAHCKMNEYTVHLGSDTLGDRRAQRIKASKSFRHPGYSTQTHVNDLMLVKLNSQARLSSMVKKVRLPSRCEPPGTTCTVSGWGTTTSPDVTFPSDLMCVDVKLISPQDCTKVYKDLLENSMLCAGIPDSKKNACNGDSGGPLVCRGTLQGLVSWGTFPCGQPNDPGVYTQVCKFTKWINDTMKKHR
HIF activator = HIF pathway transcriptional activation. U2OS HRE-luciferase reporter, luminescence; normalized: DMSO 0%, desferrioxamine 100%. activation, % at 7.5 µM (by protocol). actives 0.32% (n = 300,000). AID 1910;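 active = mean activation of at least 10% of the iron chelator positive control signal, with at least half of replicates also reaching 10%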
NPR2 activator = GC-B (human) receptor activation; HEK293-GC-B cells, CNP EC30, cGMP TR-FRET; 0% at EC30 CNP, 100% saturating CNP; activation, % at 10 µM; actives 0.11% (n = 370,000); AID 1920062;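 active = activation at 10 µM reaching about 35% in either raw or pattern-adjusted values, limit read from the data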
KLK7 act conf = confirmation of human kallikrein-7 zymogen activators; actives 68% (n = 3,200); activation, % at 7 µM; shares compounds with KLK7 zymogen act; purified proKLK7, EDANS-DABCYL substrate fluorescence; scaled: vehicle 0, mature enzyme 100;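 active = activation, as change over the incubation, above the mean of all tested compounds plus 3 SD, cut at about 13% in these data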
EDANS interfere = counter-screen for kallikrein-7 activators: EDANS-DABCYL optical interference | shares compounds with KLK7 zymogen act | EDANS-DABCYL substrate fluorescence interference, no enzyme, 4 h; solvent 0%, active enzyme control 100% | activation, % at 7 µM | actives 80% (n = 3,200) | AID 686952;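 active = activation above the all-compound mean plus 3 SD, ignoring values outside control-based bounds, cut at about 4.8% in these data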;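 also: value is the 4 h activation minus the activation read at time zero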
K7 EDANS ctr = EDANS fluorescence interference in dose response, no enzyme; shares compounds with KLK7 zymogen act; EDANS-DABCYL peptide fluorescence interference; EC50, µM; actives 20% (n = 250);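 active = compounds that raise the fluorescence signal in this interference counterscreen, with EC50 at or below 10 µM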;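 also: intact quenched peptide substrate alone read at 355 nm excitation and 520 nm emission; signal is fluorescence gain from T0 to T4 after four hours at room temperature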
* = called active by the depositor; i = inactive; nt = not tested or not shown; ! = a repeat was not active. Sampled rows, rich in hits. Any-hit rate of the full collection: about 1.3%.

SMILES | GC-A act | KLK7 zymogen act | HIF activator | NPR2 activator | KLK7 act conf | EDANS interfere | others
O=C(NCCc1ccccc1)c1ccc(Sc2ccccc2Cl)c([N+](=O)[O-])c1 | -2.4 | -0.4 | nt | 0.5 | nt | nt
c1ccc(-n2c(SCc3cccc4ccccc34)nnc2-c2ccncc2)cc1 | -9.1 | 0.7 | nt | -8.8 | nt | nt
CCOC(=O)C1=C(CSc2nc(-c3ccccc3)ccc2C#N)OC(N)=C(C#N)C1c1cccnc1 (stereo not given) | 3.1 | 382.1* | 4.3 | -1.7 | 384.4* | 347.1*
Cc1cccc(N2C(=O)SC(N(C)c3ccccc3)C2=O)c1 (stereo not given) | -4.9 | 0.0 | 0.7 | 2.6 | nt | nt
Cc1nc2nc(CCNS(=O)(=O)c3ccc(Cl)cc3)cn2nc1C | 0.4 | 23.7* | -0.3 | -1.0 | 75.0* | 75.2*
C[C@@H]1NC(=O)[C@H]2C[C@@]3(c4ccccc4)c4ccccc4N[C@H]3N2C1=O | -1.2 | 0.0 | nt | 3.2 | nt | nt
COc1ccc(OC)c(S(=O)(=O)Nc2ccc(C(=O)Nc3cc(C)on3)cc2)c1 | -12.9 | 0.6 | nt | -2.2 | nt | nt
COC(=O)C1CN(Cc2ccc(OC)cc2)CCS(=O)(=O)N1Cc1cn(Cc2ccc(F)cc2)nn1 (stereo not given) | -2.9 | 0.7 | nt | 0.1 | nt | nt
COc1ccc(NC(=S)NCc2cccnc2)cc1OC | -3.3 | 0.1 | -0.8 | 1.7 | nt | nt
COCCCn1c(=NC(=O)c2ccncc2)c(C#N)cc2c(=O)n3cccc(C)c3nc21 | 16.9 | 14.7* | 0.1 | -5.7 | 30.3* | 46.7*
CCCCNC(=O)c1cc2c(=O)n3cccc(C)c3nc2n(CCN2CCOCC2)c1=N | 6.4 | 16.1* | -0.3 | -5.7 | 5.9 | 10.2*
CCOC(=O)C1=C(CSc2nc(-c3ccccc3)ccc2C#N)OC(N)=C(C#N)C1c1ccccc1 (stereo not given) | -4.5 | 469.9* | 3.6 | -7.2 | 585.2* | 565.9*
Cc1cnc(-c2nnc(N(C)C(=O)c3cccnc3)s2)cn1 | -0.8 | 42.1* | 0.8 | 2.9 | 72.4* | 74.4*
O=C1CC(N(O)c2ccccc2)C(=O)N1c1ccc(Cl)c(Cl)c1 (stereo not given) | -0.1 | 33.9* | 0.6 | -1.2 | 459.4* | 467.3*
CCN(CC)c1ccc(NC(=O)c2cc3c(C)nn(-c4ccccc4)c3s2)cc1 | -3.0 | -8.4 | nt | -15.4 | nt | nt
CCc1c(C)c2cc(Cl)c(O)c(CN(C)C)c2oc1=O | 4.7 | 79.5* | -0.1 | 0.8 | 66.2* | 67.0*
COc1cccc(Oc2c(C)oc3c(CN4CCOCC4)c(O)ccc3c2=O)c1 | 0.6 | 31.4* | nt | 0.2 | 12.3 | 22.7*
O=C(NCC(c1ccccc1)c1ccccc1)[C@H](Cc1c[nH]c2ccccc12)NC1(C(=O)NC2CCCCC2)CCN(Cc2ccccc2)CC1 | -3.0 | nt | nt | 0.7 | nt | nt
COc1ccc(C=NNC(=O)c2ccncc2)cc1 | 1.3 | -0.6 | nt | -5.3 | nt | nt
O=C(NCc1ccco1)Nc1ccc2nsnc2c1 | -11.5 | 27.0* | 0.6 | -1.4 | 26.2* | 29.0*
COCCCn1c(CCC(=O)O)ccc1-c1cccs1 | -0.1 | 12.7* | 0.2 | 2.6 | 6.9 | 8.7*
Cc1ccccc1-n1c2nc(=O)n(C)c(=O)c-2cc2ccccc21 | 4.9 | 20.7* | 0.5 | 2.4 | 29.8* | 19.3* | K7 EDANS ctr=i
COc1ccc(S[C@]2(C(=O)N(C)C)CC(=O)N[C@@H]2c2ccc(OC)cc2)cc1 | -2.9 | 0.0 | nt | -1.9 | nt | nt
CCC[C@H]1[C@@H](OC(=O)NCc2ccccc2)CC[C@@]23CCCN2C(=O)CCC[C@@H]13 | -19.8 | nt | nt | -17.1 | nt | nt
CSC[C@H](NC(=O)Cc1c(C)c2cc3c(C)c(C)oc3cc2oc1=O)C(=O)N[C@@H](Cc1ccccc1)C(=O)O | nt | nt | -0.3 | nt | nt | nt
SMILES | GC-A act | KLK7 zymogen act | HIF activator | NPR2 activator | KLK7 act conf | EDANS interfere | others
CCOCCCn1c(=NC(=O)c2cccnc2)c(C(=O)OCC)cc2c(=O)n3ccccc3nc21 | 4.7 | 29.3* | -0.2 | 3.2 | 2.9 | 4.5*!
N#C/C(=C/c1ccc(-c2ccc(S(N)(=O)=O)cc2)o1)C(=O)Nc1ccccc1 | -7.5 | 26.9* | -0.6 | -2.3 | 16.5* | 0.4 | K7 EDANS ctr=i
COCCCNC(=O)COc1cc2c(c3oc(=O)c(C)c(C)c13)CCC(C)(C)O2 | 2.6 | 18.5* | -1.7 | 3.5 | -94.0 | -74.2
CC(C)(C)OC(=O)NCc1ccccc1/C=C/S(=O)(=O)NC1CCCC1 | -0.7 | -0.1 | nt | -7.9 | nt | nt
Cc1ccc(S(=O)(=O)N2C(N)=C(C(=O)NCc3ccc(Br)cc3)C(c3ccc(Cl)cc3)C2C(=O)c2ccccc2)cc1 (stereo not given) | -4.0 | nt | nt | -1.3 | nt | nt
COc1ccc(OC)c(NC(=O)c2cc(S(=O)(=O)NCc3ccco3)ccc2F)c1 | -1.4 | 13.4* | -0.1 | -4.1 | -0.6 | 0.8
O=c1cc(N2CCN(c3cccc(C(F)(F)F)c3)CC2)[nH]c(=O)n1C1CCCCC1 | 1.3 | nt | nt | -4.7 | nt | nt
Nc1c(Cl)cc(Cl)cc1C(=O)OCC(=O)N1CCCC1 | 1.2 | 12.9* | -0.4 | 1.8 | 18.4* | 14.8* | K7 EDANS ctr=>69.5
O=C(O)c1cc(NN=Nc2cccc([N+](=O)[O-])c2)cc([N+](=O)[O-])c1 | 0.3 | -0.6 | -0.1 | -1.7 | nt | nt
COc1ccc(-c2csc(NC3=NCCCCC3)n2)cc1 | 2.5 | -0.4 | 3.4 | 6.2 | nt | nt
COc1cc2c(cc1OC)C(c1cc(OC)c(OC)c(OC)c1)C1(O)C(=O)OCC1(O)C2 (stereo not given) | 2.4 | 56.6* | nt | 3.4 | -0.1 | 1.0
Nc1ccc2c(c1)Cc1cc([N+](=O)[O-])ccc1-2 | 11.0 | 1.1 | 0.5 | -5.5 | nt | nt
O=C(C[C@H]1C[C@H](C(=O)N2CCOCC2)[C@@]2(CCC3CCCC3)c3[nH]c4cc(-c5ccco5)ccc4c3CCN2C1=O)NCC12CC3CC(CC(C3)C1)C2 | -1.0 | 5.7 | nt | 1.6 | nt | nt
Cc1cc(=O)oc2cc(OC(=O)CCN3C(=O)c4ccccc4C3=O)ccc12 | 1.9 | 57.5* | 0.1 | -12.5 | 427.4* | 403.5*
COC(=O)C1=CN(c2ccc(OC)cc2OC)C(N)=C(C#N)C1c1ccccc1F (stereo not given) | -2.5 | 113.9* | nt | -2.9 | 18.8* | 40.6*
CCC(=O)Oc1ccc2c(C)c(Cl)c(=O)oc2c1 | 7.7 | 40.0* | 0.3 | -6.8 | 671.6* | 655.1*
Cc1cc(=O)oc2cc(OC(C)C)ccc12 | -1.8 | 2.2 | 0.6 | 5.2 | nt | nt
CCCn1c(=N)c(C(=O)NC2CCCC2)cc2c(=O)n3cccc(C)c3nc21 | 6.7 | 132.9* | -0.1 | 1.2 | -16.8 | -41.4
CC(=O)c1cc2c(ccc3ccccc32)oc1=O | 6.3 | 6.1 | 0.4 | -0.6 | nt | nt
Cc1ccccc1NC(=O)Nc1ccc2c(c1)C(=O)N(C)[C@H]1CC[C@H](CC(=O)NCC3CC3)O[C@@H]1CO2 | 4.8 | -0.5 | nt | 5.0 | nt | nt
Cc1ccc(CNC(=O)CCS(=O)(=O)c2cc3c(cc2Br)CCN3C(=O)C2CC2)o1 | -15.7 | 0.0 | nt | -11.2 | nt | nt

Assay outcomes (PubChem)
